The list is not random: actives were taken first. Their share in the collection is about 10%.
Lamin A splicing: modulators of lamin A splicing; HeLa LMNA splicing GFP/RFP minigene ratio, 48 h; Potency, µM (series often up to 46.1 µM), for the others: at the top dose ratio change, negative = inhibition, actives largely listed as inhibitors; actives 0.01% (n = 200,000); AID 1487; active = well fitted inhibition curve with a large enough effect in the signal ratio, with a control signal flat, not every such curve was filed as active; inconclusive = small, poorly fitted or top-dose-only effect, or effect the other way, or a change in a side signal; the % refers to the signal ratio; note: potency is the fitted concentration of half-maximal effect
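Read-out is the ratio of GFP to DsRed2 object intensity, acquired by 488 nm laser-scanning cytometry on HeLa lamin A-EGFP minigene reporter cells. Compound incubation 48 hrs at 37 °C in Opti-MEM with 2% FBS; DMSO 0.5% final.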
ALDH1A1 block: blocks purified human ALDH1A1 activity; P00352; Purified ALDH1A1, NADH fluorescence, propionaldehyde substrate; Potency, µM (highest dose often 75.3 µM), inactives show top-dose activity, negative = inhibition, hits mostly inhibitors; actives 7.3% (n = 220,000);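 note: potency is the fitted concentration of half-maximal effect; plate controls were no enzyme wells and a reference inhibitor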
PNC assembly inh: blocks assembly of the perinucleolar compartment; PC3M PTB-GFP, PNC prevalence imaging, 16 h; active compounds read low; activity change (PNC), negative = inhibition, % at 10 µM; actives 3.1% (n = 140,000); AID 2417;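 active = readout at or below -70, meaning at least 70% loss of cells showing the perinucleolar compartment, a nuclear body marking cancer cells; inconclusive = readout between -30 and a set limit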;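 note: plate controls were DMSO wells for no effect and camptothecin positive control wells for full effect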
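PC3M cells stably expressing PTB-GFP, 750–1000 cells/well, treated 16 h at 37 °C with compound (23 nl of library stock), in duplicate. After paraformaldehyde fixation and Hoechst stain, imaged at 20x; PNC prevalence scored by image analysis.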
Luc counter: Kinase-Glo luciferase inhibition (counter-screen). Q27757. Potency, µM (titrated, usually from 38.3 µM), inactives show at the highest dose activity change, negative = inhibition, usual class: inhibitors. actives 0.28% (n = 200,000). AID 1379. Kinase-Glo luciferase, ATP luminescence, 8 min; active = well fitted inhibition curve with a large enough effect; inconclusive = small, poorly fitted or top-dose-only effect; note: potency is the fitted concentration of half-maximal effect; nearly all actives have a fitted effect of over 60% in size
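Kinase-Glo luciferase light output from ATP and luciferin was measured with 10 uM ATP, within the enzyme's linear range. Buffer: 50 mM imidazole pH 7.2, 50 mM KCl, 7 mM MgCl2, 0.01% Tween 20, 0.05% BSA; luminescence read after 8 min at ambient temperature.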
HPGD inh: blocks human HPGD enzyme activity. P15428. purified HPGD, NADH fluorescence kinetic, PGE2 substrate. Potency, µM, for the others: top-dose activity change, negative = inhibition, actives largely listed as inhibitors. actives 4.3% (n = 150,000); note: potency is the fitted concentration of half-maximal effect
Target sequence (P15428 whole entry, looked up): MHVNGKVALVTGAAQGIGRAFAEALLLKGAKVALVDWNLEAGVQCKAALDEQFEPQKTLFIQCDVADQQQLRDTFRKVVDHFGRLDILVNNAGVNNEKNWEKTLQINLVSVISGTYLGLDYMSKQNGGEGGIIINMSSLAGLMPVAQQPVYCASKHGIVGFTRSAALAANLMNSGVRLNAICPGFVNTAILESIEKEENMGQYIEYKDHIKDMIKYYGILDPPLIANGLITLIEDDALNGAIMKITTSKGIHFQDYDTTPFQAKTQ
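NADH formation kinetics: reaction with 30 uM PGE2 and 1 mM NAD+ (final), 20 nM enzyme, Tris-HCl pH 8 with Tween 20, after 15 min compound preincubation at room temperature. Fluorescence change, last versus first of five reads.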
* = called active by the depositor; ? = inconclusive; nt = no result shown; [ ] = another dose, or the depositor's remark. Unless noted, calls come from the whole dose curve; as a rule, active = well fitted inhibition curve with a large enough effect (not every such curve was filed as active); inconclusive = small, poorly fitted or top-dose-only effect, or another doubt; inactive = no such curve, though single readings can be large or run the other way. Unless noted, % is set by controls: 0 for no effect and ±100 for the full control effect.

SMILES	Lamin A splicing	ALDH1A1 block	PNC assembly inh	Luc counter	HPGD inh
O=C(c1ccc(NC(=S)NCc2ccc(Cl)cc2)cc1)N1CCCCC1	nt	?	nt	0%	nt
CCOc1cc2[nH]c(=O)n(CCC(=O)N3CCN(c4ccccc4)CC3)c(=O)c2cc1OCC	-5%[46 µM]	nt	nt	nt	nt
O=C(CCCCCNC(=O)c1ccccc1)N/N=C/c1ccc(O)cc1O	-4%	6%	?	2%	28µM*
CN(CCCNC(=O)c1cc2c(Cl)nc3ccccc3c2s1)Cc1ccccc1	?	28µM*	nt	0%	nt
O=C(c1csnn1)N1CCC2(CC1)CN(c1cccc(-c3ccccc3)c1)C2	nt	?	nt	-2%	?
O=C(Nc1ccccc1C(=O)O)/C(=C/c1ccc([N+](=O)[O-])cc1)NC(=O)c1ccc(Br)o1	nt	10µM*	nt	2%	nt
COc1cc(OC)c(NC(=O)Cn2c(SCc3ccccc3F)nc3cccnc32)cc1Cl	-9%[46 µM]	nt	nt	nt	nt
Nc1ncc(S(=O)(=O)NCc2ccccc2)cn1	8%[46 µM]	nt	nt	nt	nt
COc1ccc(Oc2ncc3ncc(=O)n(CCC#N)c3n2)cc1	nt	0%	nt	0%	-10%
O=C1/C(=C/c2cccs2)NC(=S)N1C1CC1	2%	?	-3	7%	16µM*
Cn1c(=O)c2c(n3cnnc13)-c1ccccc1CC21CCCC1	?	11µM*	9	4%	-11%
Cc1cc(C)c(N(C(=O)Cn2nnc3ccccc32)C(C(=O)NC(C)(C)C)c2ccsc2)c(C)c1 (stereo not drawn)	-1%	14%	-7	3%	-5%
CC(C)[C@H](Nc1ccc(S(=O)(=O)N2CCOCC2)cc1[N+](=O)[O-])C(=O)OCC(=O)N(C(C)C)C(C)C	?	?	6	0%	-17%
Cc1cc(C)n(CCc2nc(-c3cccs3)cs2)n1	-10%	?	-8	2%	-8%
COc1ccc(CNc2n[nH]c(-c3ccco3)n2)cc1OC	1%[46 µM]	nt	nt	nt	nt
COc1ccc(NC(=O)C(=O)N/N=C/c2cc(C)n(-c3cccc(Cl)c3Cl)c2C)c(OC)c1	-15%	32µM*	-26	-6%	?
CS(=O)(=O)N1CCC2(CCN(C(=O)Nc3cccc(C#N)c3)CC2)CC1	nt	-3%	nt	0%	-4%
Cc1ccc(NC(=O)CN2CCN(C3CCCCC3)C(=O)C2=O)cc1C	4%[46 µM]	nt	nt	nt	nt
C=CCN1C(=O)C2(/C(=C(\O)c3ccc4c(c3)OCCO4)C(=O)C(=O)N2CCCOC)c2ccccc21 (stereo not drawn)	5%	2.8µM*	-96*	-1%	-18%
COc1cccc(OCCCCCCN2CCOCC2)c1	4%	4µM*	2	7%	-9%
COc1ccc(NC(=O)CSc2nc3c(c(-c4cccs4)c2C#N)CN(C)CC3)cc1OC	3%	14µM*	6	-1%	-15%
CC(C)(C)NC(=O)[C@H]1CN(Cc2cccnc2)CCN1C[C@@H](O)C[C@@H](Cc1ccccc1)C(=O)N[C@H]1c2ccccc2C[C@H]1O	?	20%	nt	3%[39.9 µM]	-21%
COc1ccccc1NS(=O)(=O)c1cc(NC(=O)C2CCCC2)ccc1N1CCOCC1	?	10µM*	nt	1%	nt
CCn1c(CCn2c3ccccc3c3ccccc32)n[nH]c1=S	?	28µM*	12	2%	?
Cc1ccc(SCC(=O)NCCCN2CCOCC2)cc1	10%	8%	?	-1%	6%
COC(=O)c1ccc(Nc2ncnc3c2nc2n3CCCC2)cc1	6%[46 µM]	nt	nt	nt	nt
O=C(CCNC(=O)c1ccccc1Cl)Nc1ccc(Cl)c(C(F)(F)F)c1	-3%	6%	-21	1%	22µM*
CC(C)(C)C1CCC(=NNC(=O)c2ccccc2-n2cccc2)CC1 (stereo not drawn)	-18%	5µM*	16	2%	-14%
Cc1nn(C(=O)c2ccco2)c(C)c1Sc1ccc(Cl)cc1	-6%	?	19	0%	-11%
Cc1onc(-c2ccccc2Cl)c1C(=O)N1CCN(c2ccccc2)CC1	?	4%	?	-4%	-12%

Assay outcomes (PubChem)
